We go through 32 targets from the supplement of paper PMC10849652.

Of roughly 7,900 targets only a part is listed; those with a hit were picked by preference. About 0.6% of all pairs of compound and target were hits.

UniProt O00767, sequence (O00767 whole entry, looked up): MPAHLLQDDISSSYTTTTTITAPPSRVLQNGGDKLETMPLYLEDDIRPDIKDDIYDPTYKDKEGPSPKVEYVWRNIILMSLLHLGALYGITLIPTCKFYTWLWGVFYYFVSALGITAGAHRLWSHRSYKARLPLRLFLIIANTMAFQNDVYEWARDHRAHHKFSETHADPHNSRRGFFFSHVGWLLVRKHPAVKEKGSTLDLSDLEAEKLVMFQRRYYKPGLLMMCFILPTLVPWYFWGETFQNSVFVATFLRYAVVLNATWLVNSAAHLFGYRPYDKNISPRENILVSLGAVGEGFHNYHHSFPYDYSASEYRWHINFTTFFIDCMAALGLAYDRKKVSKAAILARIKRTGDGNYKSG
UniProt P27694, sequence (P27694 whole entry, looked up): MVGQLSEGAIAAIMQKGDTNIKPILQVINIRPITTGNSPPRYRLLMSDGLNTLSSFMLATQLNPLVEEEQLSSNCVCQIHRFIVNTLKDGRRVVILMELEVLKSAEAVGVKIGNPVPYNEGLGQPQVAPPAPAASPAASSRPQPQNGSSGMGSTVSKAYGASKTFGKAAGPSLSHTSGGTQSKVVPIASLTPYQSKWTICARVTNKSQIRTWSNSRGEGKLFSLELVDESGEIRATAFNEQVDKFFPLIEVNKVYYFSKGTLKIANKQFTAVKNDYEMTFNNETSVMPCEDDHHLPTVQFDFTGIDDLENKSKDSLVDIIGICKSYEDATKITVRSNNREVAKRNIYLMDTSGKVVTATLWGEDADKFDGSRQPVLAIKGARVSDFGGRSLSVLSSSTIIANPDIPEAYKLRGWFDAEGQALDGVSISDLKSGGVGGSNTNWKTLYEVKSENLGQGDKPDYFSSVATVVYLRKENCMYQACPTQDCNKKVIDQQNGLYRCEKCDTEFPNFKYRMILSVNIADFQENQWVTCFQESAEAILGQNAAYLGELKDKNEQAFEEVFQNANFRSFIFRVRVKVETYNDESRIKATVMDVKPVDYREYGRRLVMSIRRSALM
UniProt O43665, sequence (O43665 whole entry, looked up): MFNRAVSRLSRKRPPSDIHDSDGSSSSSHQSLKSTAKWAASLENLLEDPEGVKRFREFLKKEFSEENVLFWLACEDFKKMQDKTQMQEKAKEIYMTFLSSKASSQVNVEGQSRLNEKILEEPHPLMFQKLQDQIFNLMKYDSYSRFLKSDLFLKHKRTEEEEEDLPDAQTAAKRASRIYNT
UniProt Q01974, sequence (Q01974 whole entry, looked up): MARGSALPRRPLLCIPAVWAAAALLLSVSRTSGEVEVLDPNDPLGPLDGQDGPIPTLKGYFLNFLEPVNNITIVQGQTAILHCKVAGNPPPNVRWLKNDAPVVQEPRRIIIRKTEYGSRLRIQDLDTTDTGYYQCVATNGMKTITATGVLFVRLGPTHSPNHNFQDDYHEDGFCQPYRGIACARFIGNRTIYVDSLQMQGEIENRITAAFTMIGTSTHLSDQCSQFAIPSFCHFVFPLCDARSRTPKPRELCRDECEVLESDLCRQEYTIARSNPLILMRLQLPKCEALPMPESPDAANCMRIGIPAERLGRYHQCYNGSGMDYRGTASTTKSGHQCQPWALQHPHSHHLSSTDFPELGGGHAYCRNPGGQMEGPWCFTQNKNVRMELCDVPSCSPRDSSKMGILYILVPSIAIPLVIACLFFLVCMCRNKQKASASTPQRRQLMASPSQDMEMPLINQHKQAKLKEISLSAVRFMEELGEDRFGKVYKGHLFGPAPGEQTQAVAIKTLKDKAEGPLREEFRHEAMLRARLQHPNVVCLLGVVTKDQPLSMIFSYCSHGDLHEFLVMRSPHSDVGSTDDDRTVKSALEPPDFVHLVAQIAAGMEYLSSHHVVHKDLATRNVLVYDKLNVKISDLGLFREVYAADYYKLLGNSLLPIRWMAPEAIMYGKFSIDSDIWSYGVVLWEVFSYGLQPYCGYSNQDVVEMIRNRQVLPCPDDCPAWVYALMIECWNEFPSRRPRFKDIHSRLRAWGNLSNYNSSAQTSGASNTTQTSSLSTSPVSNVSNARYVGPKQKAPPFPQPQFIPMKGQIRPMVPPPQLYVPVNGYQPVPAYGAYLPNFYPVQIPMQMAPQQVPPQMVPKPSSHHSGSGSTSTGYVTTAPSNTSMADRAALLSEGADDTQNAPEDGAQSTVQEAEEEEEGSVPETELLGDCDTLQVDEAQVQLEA
UniProt Q15418, sequence (Q15418 whole entry, looked up): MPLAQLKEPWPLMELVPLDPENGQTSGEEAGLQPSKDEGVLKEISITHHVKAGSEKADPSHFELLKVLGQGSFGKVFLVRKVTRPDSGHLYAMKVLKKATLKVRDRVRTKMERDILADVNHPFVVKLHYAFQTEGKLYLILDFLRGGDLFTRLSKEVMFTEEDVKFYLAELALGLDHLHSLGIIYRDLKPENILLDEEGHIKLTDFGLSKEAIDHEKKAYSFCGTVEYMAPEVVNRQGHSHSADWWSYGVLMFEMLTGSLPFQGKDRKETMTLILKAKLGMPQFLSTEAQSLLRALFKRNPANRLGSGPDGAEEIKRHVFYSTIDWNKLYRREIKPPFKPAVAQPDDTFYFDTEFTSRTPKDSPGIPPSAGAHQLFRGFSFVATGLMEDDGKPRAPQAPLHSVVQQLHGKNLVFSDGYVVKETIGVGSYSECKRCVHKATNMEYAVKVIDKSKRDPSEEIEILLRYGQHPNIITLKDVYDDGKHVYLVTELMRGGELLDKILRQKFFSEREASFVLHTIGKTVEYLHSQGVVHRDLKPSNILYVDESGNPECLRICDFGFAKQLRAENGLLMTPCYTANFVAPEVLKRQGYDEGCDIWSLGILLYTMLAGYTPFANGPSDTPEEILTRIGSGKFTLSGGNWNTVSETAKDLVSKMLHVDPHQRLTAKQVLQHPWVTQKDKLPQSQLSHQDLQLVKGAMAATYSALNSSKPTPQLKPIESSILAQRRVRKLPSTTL
UniProt Q99719, sequence (Q99719 whole entry, looked up): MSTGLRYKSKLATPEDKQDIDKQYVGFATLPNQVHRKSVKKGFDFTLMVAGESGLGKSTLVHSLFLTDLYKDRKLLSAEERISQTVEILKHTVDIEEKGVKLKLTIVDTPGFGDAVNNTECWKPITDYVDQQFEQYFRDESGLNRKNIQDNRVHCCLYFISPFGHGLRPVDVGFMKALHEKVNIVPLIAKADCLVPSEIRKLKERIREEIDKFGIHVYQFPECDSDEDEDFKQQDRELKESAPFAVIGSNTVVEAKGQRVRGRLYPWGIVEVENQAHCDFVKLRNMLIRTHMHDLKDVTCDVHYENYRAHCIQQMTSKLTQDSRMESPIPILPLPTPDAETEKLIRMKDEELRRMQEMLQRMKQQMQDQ
UniProt Q13530, sequence (Q13530 whole entry, looked up): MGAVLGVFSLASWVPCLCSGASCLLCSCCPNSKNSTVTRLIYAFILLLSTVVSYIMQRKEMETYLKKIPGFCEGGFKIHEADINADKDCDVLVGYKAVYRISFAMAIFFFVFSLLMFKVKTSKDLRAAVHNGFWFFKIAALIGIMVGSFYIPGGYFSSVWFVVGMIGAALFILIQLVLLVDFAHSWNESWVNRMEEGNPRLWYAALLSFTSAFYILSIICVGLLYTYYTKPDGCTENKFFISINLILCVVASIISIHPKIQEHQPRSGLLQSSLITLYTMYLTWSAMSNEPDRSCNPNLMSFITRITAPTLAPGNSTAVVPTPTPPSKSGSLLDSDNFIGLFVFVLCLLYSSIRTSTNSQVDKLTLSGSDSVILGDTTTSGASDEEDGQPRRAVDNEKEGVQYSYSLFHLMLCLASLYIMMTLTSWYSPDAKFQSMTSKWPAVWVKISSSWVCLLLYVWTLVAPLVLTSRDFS
UniProt Q8NBX0, sequence (Q8NBX0 whole entry, looked up): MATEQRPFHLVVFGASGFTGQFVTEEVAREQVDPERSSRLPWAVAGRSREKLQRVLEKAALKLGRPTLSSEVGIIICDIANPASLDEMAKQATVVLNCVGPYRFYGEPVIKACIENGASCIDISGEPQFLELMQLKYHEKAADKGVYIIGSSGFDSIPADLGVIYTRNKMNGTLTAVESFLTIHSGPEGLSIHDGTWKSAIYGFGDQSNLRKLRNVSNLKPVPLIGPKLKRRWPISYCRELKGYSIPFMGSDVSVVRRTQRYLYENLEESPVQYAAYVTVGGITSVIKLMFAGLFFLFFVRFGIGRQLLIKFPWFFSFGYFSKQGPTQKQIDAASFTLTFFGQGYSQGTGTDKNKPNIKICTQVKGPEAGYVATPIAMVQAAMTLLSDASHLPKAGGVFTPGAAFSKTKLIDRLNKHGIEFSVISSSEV
UniProt Q8TBN0, sequence (Q8TBN0 whole entry, looked up): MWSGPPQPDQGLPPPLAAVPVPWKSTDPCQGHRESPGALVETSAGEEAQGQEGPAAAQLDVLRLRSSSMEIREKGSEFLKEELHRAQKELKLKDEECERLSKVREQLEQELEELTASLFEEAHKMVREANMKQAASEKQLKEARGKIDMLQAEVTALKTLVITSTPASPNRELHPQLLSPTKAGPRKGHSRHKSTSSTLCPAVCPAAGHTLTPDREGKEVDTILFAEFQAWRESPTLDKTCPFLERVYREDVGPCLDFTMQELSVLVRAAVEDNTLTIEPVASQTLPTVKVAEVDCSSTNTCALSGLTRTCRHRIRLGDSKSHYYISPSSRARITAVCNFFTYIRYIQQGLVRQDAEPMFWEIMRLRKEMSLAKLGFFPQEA
UniProt Q6NT16, sequence (Q6NT16 whole entry, looked up): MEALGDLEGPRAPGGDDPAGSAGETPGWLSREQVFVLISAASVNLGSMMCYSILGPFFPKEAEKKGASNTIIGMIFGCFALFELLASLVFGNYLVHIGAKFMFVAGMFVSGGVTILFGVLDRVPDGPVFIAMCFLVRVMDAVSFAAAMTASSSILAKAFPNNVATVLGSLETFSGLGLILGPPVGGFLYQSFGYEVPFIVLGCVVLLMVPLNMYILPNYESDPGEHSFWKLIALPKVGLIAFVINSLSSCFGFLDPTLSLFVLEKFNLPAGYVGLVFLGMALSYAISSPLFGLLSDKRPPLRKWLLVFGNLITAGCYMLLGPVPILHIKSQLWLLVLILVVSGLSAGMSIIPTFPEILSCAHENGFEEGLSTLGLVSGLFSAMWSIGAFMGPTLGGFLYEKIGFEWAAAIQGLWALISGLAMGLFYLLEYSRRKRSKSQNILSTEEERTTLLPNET

Compound in the experiment: Cc1ccc(C(=O)N(CCCN)[C@@H](c2nc3cc(Cl)ccc3c(=O)n2Cc2ccccc2)C(C)C)cc1 [ispinesib]
Put plainly: log2 fold change, soluble protein after heating vs DMSO (PISA); higher = thermal stabilisation; K562 cells, 10 uM, 30 min; active = over 0.2 and 3.5 SD of the protein, either way, in both replicates (recomputed). A digest of the protocol:
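Soluble protein was defined as the supernatant after 21,000xg for 90 min. It came from K562 cells at 2×10^6 cells/mL given 10 μM compound for 30 min, heated in aliquots for 3 min across 48°C-58°C, pooled, and extracted in PBS with 0.5% NP-40 at 4°C, and was quantified by TMTpro 16plex LC-MS/MS with equalised channel sums. Thermal stability against control samples, from duplicates, is reported as log2 fold change.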
SIDT2 isoform 2 (UniProt Q8NBJ9): the log2 fold change is -0.143 (inactive). ROR2 (UniProt Q01974): the log2 fold change was 0.083 (inactive). Next, RAP1GDS1 isoform 5 (UniProt P52306): -0.096 (inactive); SKP1 (UniProt P63208): 0.089 (inactive). Next, REL (UniProt Q04864): -0.088 (inactive). As for SERINC3 (UniProt Q13530), the log2 fold change was -0.17 (inactive). With RPS9 (UniProt P46781), the log2 fold change was -0.04 (inactive). As for RB1CC1 (UniProt Q8TDY2), the figure is -0.02 (inactive); as for SAFB2 (UniProt Q14151), -0.043 (inactive). RAB3IL1 (UniProt Q8TBN0): the log2 fold change was 0.04 (inactive). Regarding RPS6KA1 isoform 2 (UniProt Q15418), the log2 fold change is 0.021 (inactive). As to RPRD1B (UniProt Q9NQG5), the log2 fold change is 0.039 (inactive). As for RPS3 (UniProt P23396), the figure is -0.127 (inactive); as for SEC24A (UniProt O95486), 0.017 (inactive). As to SCCPDH (UniProt Q8NBX0), the log2 fold change is 0.081 (inactive). Next, RPS27A (UniProt P62979): -0.047 (inactive); ROCK2 (UniProt O75116): -0.049 (inactive); SACM1L (UniProt Q9NTJ5): -0.096 (inactive). For the target RPA1 (UniProt P27694), the log2 fold change is 0.004 (inactive). Turning to RNASEH2A (UniProt O75792), the log2 fold change was -0.001 (inactive). On to RGS10 (UniProt O43665), for which the log2 fold change was 0.017 (inactive).

SDHAF2 (UniProt Q9NX18): the log2 fold change is 0.006 (inactive). Take SEPTIN5 (UniProt Q99719): the log2 fold change is 0.027 (inactive).

For SAMD4B (UniProt Q5PRF9), the log2 fold change was -0.082 (inactive). With SCD (UniProt O00767), the log2 fold change was -0.319 (inactive).

Take SEC23IP (UniProt Q9Y6Y8): the log2 fold change is -0.166 (inactive). Next, SLC18B1 (UniProt Q6NT16): -0.193 (inactive); SAAL1 (UniProt Q96ER3): -0.049 (inactive); SENP6 (UniProt Q9GZR1): -0.046 (inactive). RPS12 (UniProt P25398): the log2 fold change is 0.017 (inactive).

Regarding RANBP2 (UniProt P49792), the log2 fold change is -0.031 (inactive). For the target RETREG3 (UniProt Q86VR2), the log2 fold change is -0.459 (active).
